# Measurements as given in PubChem BioAssay (EPA / NIEHS).
# Values joined by “and” are separate entries in the source; they are usually repeats but may differ in a detail not shown here. Identical values can stand only once. Some compounds were tested as several samples or in several runs, with calls that do not always agree. Active and inactive are the calls of the source. The calls were made as follows: active = hit-call score of the fitted dose curve at least 0.9, where 1 is the maximum; inactive = score below 0.9.
# Read-out: E-selectin (Homo sapiens) (UniProt P16581)
# Experiment: BSK_3C_Eselectin: BioMAP Diversity Plus: 3C Assay for Eselectin Biomarker Activity (AID 2283015)
# Settings: primary human endothelial cells (HUVEC); actives raise or lower the signal
# Method: BSK_3C is a cell-based, multiplexed-readout assay that uses umbilical vein endothelium, a human vascular primary cell, with measurements taken at 24 hours after chemical dosing in a 96-well plate.BSK_3C_Eselectin is an assay component measured in the BSK_3C assay. It measures E-selectin antibody related to regulation of gene expression using ELISA technology.Data from the assay component BSK_3C_Eselectin was analyzed into 1 assay endpoint. This assay endpoint, BSK_3C_Eselectin, was analyzed with bidirectional fitting relative to DMSO as the negative control and baseline of activity. Using a type of binding reporter, gain or loss-of-signal activity can be used to understand changes in the signaling as they relate to the gene SELE. Furthermore, this assay endpoint can be referred to as a primary readout, because this assay has produced multiple assay endpoints where this one serves a signaling function. To generalize the intended target to other relatable targets, this assay endpoint is annotated to the cell adhesion molecules intended target family, where the subfamily is selectins.
# The levels of cell surface (or secreted, indicated by the prefix "s") biomarker endpoints were measured by ELISA. Overt cytotoxicity to cells in confluent adherent cultures (all systems other than the BT system) was assessed by measuring total protein levels using sulforhodamine B (SRB) staining in parallel cultures at the time of biomarker measurements, indicated as SRB endpoints. For proliferation assays for adherent cell types, individual cell types are cultured at sub-confluence and relative cell numbers quantified by SRB staining at time points optimized for each system (48 h: 3C and CASM3C systems; 72 h: BT and HDF3CGF systems; 96 h: SAg system). SRB was performed by staining cells with 0.1% SRB after fixation with 10% TCA and reading wells at 560 nm.Viability and proliferation of PBMC (T cells) was quantified by Alamar Blue reduction for the SAg and BT systems. For PBMC viability (referred to as PBMC Cytotoxicity within the assay endpoint names), cells were plated (75,000/well in a 96-well plate) and then chemical samples added for 1 h before addition of activators, SEB and TSST-1 (20 ng/mL final concentration each). Cells were incubated for 90 h. Then, Alamar Blue (20 uL/well) (Invitrogen, Cat DAL1100) was added for 6 h, and the plates were read with a fluorescence microplate reader at 546/580 nm (excitation/emission). For PBMC proliferation, cells were plated and activated as above but incubated for only 16 h prior to addition of Alamar Blue. Plates were read after 6 h.
# Sequence of E-selectin (Homo sapiens) (P16581 whole entry, looked up): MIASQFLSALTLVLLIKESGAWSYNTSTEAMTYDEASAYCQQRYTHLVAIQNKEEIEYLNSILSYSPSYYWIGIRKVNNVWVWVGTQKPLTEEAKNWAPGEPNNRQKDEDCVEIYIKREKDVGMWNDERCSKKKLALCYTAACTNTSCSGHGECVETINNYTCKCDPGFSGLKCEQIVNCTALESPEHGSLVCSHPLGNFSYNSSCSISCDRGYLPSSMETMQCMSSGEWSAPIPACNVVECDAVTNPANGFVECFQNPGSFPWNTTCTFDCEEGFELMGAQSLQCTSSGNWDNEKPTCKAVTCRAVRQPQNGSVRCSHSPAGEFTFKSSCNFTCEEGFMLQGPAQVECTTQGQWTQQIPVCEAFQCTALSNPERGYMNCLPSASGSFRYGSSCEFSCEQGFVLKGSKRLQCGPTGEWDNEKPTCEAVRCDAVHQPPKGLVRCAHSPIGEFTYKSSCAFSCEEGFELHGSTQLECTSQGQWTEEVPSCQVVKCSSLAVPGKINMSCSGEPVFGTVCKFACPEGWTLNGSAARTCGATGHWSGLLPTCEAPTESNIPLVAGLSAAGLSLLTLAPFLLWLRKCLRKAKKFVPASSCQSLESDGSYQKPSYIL
SMILES,AC50,outcome
OCCCC(F)(F)C(F)(F)C(F)(F)C(F)(F)C(F)(F)C(F)(F)C(F)(F)F,23.3 µM (active) and 48.9 µM (active),
FC(F)(F)C(F)(F)C(F)(F)C(F)(F)C(F)(F)C(F)(F)C(F)(F)C(F)(F)F,,inactive
CCO[Si](CCC(F)(F)C(F)(F)C(F)(F)C(F)(F)C(F)(F)C(F)(F)F)(OCC)OCC,,inactive
O=C(O)C(F)(F)C(F)(F)F,,inactive
O=C(O)C(F)(F)C(F)(F)C(F)(F)C(F)(F)C(F)(F)C(F)(F)C(F)(F)C(F)(F)C(F)(F)C(F)F,,inactive
FC(F)(F)C(F)(F)C(F)(F)C(F)(F)C(F)(F)C(F)(F)C(F)(F)Br,,inactive
CC(C)(C)C(=O)CC(=O)C(F)(F)C(F)(F)C(F)(F)F,,inactive
CCCCCCCOC(=O)c1ccccc1C(=O)OCCCCCCC,,inactive
O=C(O)C(F)(OC(F)(F)C(F)(OC(F)(F)C(F)(OC(F)(F)C(F)(F)C(F)(F)F)C(F)(F)F)C(F)(F)F)C(F)(F)F (stereo not given),,inactive
OCC(F)(F)C(F)(F)C(F)(F)C(F)F,,inactive
Nc1ccc([N+](=O)[O-])cc1O,,inactive
O=C(O)C(F)(OC(F)(F)C(F)(OC(F)(F)C(F)(F)C(F)(F)F)C(F)(F)F)C(F)(F)F (stereo not given),,inactive
O=S(=O)(OCC(F)F)C(F)(F)F,,inactive
N=C(N)C(F)(F)C(F)(F)C(F)(F)C(F)(F)C(F)(F)C(F)(F)C(F)(F)F,,inactive
CS(C)(=O)=O,,inactive
O=C(CC(=O)C(F)(F)C(F)(F)F)C(F)(F)F,,inactive
O=C(O)C(F)(F)C(F)(F)C(F)(F)C(F)(F)C(F)(F)C(F)(F)C(F)(F)C(F)(F)C(F)(F)C(F)(F)C(F)(F)C(F)(F)F,,inactive
CCN(CC)c1ccc2c(C)cc(=O)oc2c1,,inactive
Oc1ccc(Nc2ccccc2)cc1,20 µM (active),

SMILES,AC50,outcome
C=CC(=O)OCC(F)(F)C(F)(F)C(F)(F)C(F)(F)C(F)(F)C(F)(F)C(F)(F)F,,inactive
FC(F)(F)C(F)(F)C(F)(F)C(F)(F)CCI,,inactive
C=C(C)C(=O)OCCC(F)(F)C(F)(F)C(F)(F)C(F)(F)C(F)(C(F)(F)F)C(F)(F)F,,inactive
CO[Si](OC)(c1ccccc1)c1ccccc1,31 µM (active),
C=CC/C=C/C/C=C/C/C=C/C,,inactive
CCc1c(Br)c(Br)c(Br)c(Br)c1Br,,inactive
Cc1ccc(S(=O)(=O)OCC(F)(F)C(F)(F)C(F)(F)C(F)(F)C(F)(F)C(F)F)cc1,33.4 µM (active),inactive
O[Si](c1ccccc1)(c1ccccc1)c1ccccc1,6.83 µM (active),
CC(=O)Nc1ccc(N=Nc2cc(C)ccc2O)cc1,0.463 µM (active),
O=S(=O)(O)C(F)(F)C(F)(F)C(F)(F)C(F)(F)C(F)(F)C(F)(F)C(F)(F)F,,inactive
FC(F)(F)C(F)(F)C(F)(F)C(F)(F)C(F)(F)C(F)(F)C(F)(F)C(F)(F)CCS,,inactive
CC(CCl)OP(=O)(OC(C)CCl)OC(C)CCl (stereo not given),,inactive
FC(F)(F)C(F)(F)C(F)(F)CI,,inactive
FC(F)(F)C(F)(F)C(F)(F)C(F)(F)C(F)(F)C(F)(F)CC1CO1 (stereo not given),,inactive
O=C(O)C(F)(F)C(F)(F)C(F)(F)C(F)(F)C(F)(F)C(F)(F)C(F)(F)C(F)(F)Cl,23.8 µM (active),inactive
O=C(Cl)C(F)(F)C(F)(F)C(F)(F)C(F)(F)C(F)(F)C(F)(F)C(F)(F)C(F)(F)F,,inactive
FC(F)(F)C(F)(F)C(F)(F)C(F)(F)C(F)(F)C(F)(F)CCS,,inactive
OCC(F)(F)C(F)(F)C(F)(F)C(F)(F)C(F)(F)C(F)F,,inactive
CCCCCCCCC(F)(F)C(F)(F)C(F)(F)C(F)(F)C(F)(F)C(F)(F)F,,inactive
